We go through six molecules from PubChem BioAssay.

Inconclusive results are not listed. Calls of active or inactive are those of the source.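 How the source made its calls, unless noted: active means normalized viability below 100% at a tested concentration; inactive means the rest.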

Test [1] is described as follows: growth inhibition of DIPG glioma cells, dose response, cell-based, SU-DIPG-XVII, MIPE5.0, CellTiter-Glo, qHTS (AID 1347060; cut-off not given, nearly all actives have AC50 up to about 26 µM;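 on AC50: cells exposed to compound for 48 hours before viability readout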). As to conditions: SU-DIPG-XVII viability, CellTiter-Glo ATP luminescence. (ATP-based viability assays read luminescence as a measure of living cells.)
A short description of test [2]: growth inhibition of DIPG glioma cells, dose response, cell-based, SU-DIPG-XIII, MIPE5.0, CellTiter-Glo, qHTS (AID 1347064; cut-off not given, nearly all actives have AC50 up to about 23 µM;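 on AC50: cells exposed to compound for 48 hours before the viability read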). As to conditions: SU-DIPG-XIII viability, CellTiter-Glo ATP luminescence.
A short description of test [3]: viability loss in pontine glioma line – cell-based, SU-DIPG-XXV, MIPE5.0, CellTiter-Glo, qHTS, dose response (AID 1347065; cut-off not given, nearly all actives have AC50 up to about 26 µM;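 further: cells exposed to compound for 48 hours before ATP readout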). As to conditions: CellTiter-Glo ATP luminescence.
A short description of test [4]: JHH-DIPG-1 glioma cell viability, MIPE5.0 library, CellTiter-Glo luminescence, qHTS (AID 1347067; cut-off not given, nearly all actives have AC50 up to about 26 µM;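 further: cells exposed to compound for 48 hours before readout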). As to conditions: JHH-DIPG-1 glioma viability, CellTiter-Glo ATP luminescence.
Test [5] can be described thus: sensitizers of A549 cells to miR-34 induction, primary screen, imaging, A549 dox-inducible miR-34, nuclei and caspase counts (AID 1347080;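 active means compounds whose cell count with miR-34 switched on is under 0.7 times the count with it off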). As to conditions: A549 miR-34 inducible, Hoechst nuclei count, 48 h.
Test [6] is described as follows: survival rescue of mitochondrial mutant cells in low glucose, primary screen, MELAS cybrids, Rieske KO mouse fibroblasts, CellTiter-Glo (AID 1508586;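 active means mean z-score across replicates of 1.96 or higher in either the MELAS or the Rieske mutant cell line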;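 further: z relative to plate mean and SD of compound and empty wells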).
Test [7] can be described thus: ovarian cancer cell viability with rucaparib, profiling panel, oncology-focused library, rucaparib conditional (AID 1508598). As to conditions: patient-derived ovarian cancer cells, CellTiter-Glo viability, 144 h, stronger effect = lower value.
Test [8] can be described thus: SU-DIPG-XXV glioma cell viability, MIPE5.0 library, qHTS (AID 1347068; cut-off not given, nearly all actives have IC50 up to about 30 µM). Background: qHTS replaces the single test concentration by a dilution series.
Where [9] appears, read: stronger effect = lower value, cell number ratio, induced over uninduced.
[10] abbreviates: measured here: relative caspase fold change +Dox/-Dox.
The mark [11] stands for this setting: measured here: total cells with miR-34 induction, stronger effect = lower value.
The mark [12] stands for this setting: measured here: total cells without miR-34 induction.
Setting [13] is: MELAS cybrid survival, CellTiter-Glo 48 h, stronger effect = higher value.
The mark [14] stands for this setting: Rieske KO mouse fibroblast survival, CellTiter-Glo 72 h.

Broadly, the AC50 is the concentration giving half of the maximal activity seen. What is called viability is a read-out of living cells in per cent, often relative to untreated cells. For the molecule `Cc1nc2c(-c3cnc(N)nc3)nc(N3CCOCC3)nc2n1C(C)C`, the AC50 in test [1] is 0.742 µM (active); in test [2], 1.05 µM (active); in test [3], 0.332 µM (active); in test [4] it was 0.742 µM (active). Besides, the fold change in test [5] (setting [9]) is 0.815 (inactive); in test [5] (setting [10]) it was 0.682. Moreover, the cell count in test [5] (setting [11]) stood at 1980; in test [5] (setting [12]), 2430. Moreover, the z-score in test [6] (setting [13]) is 5.52 (active); in test [6] (setting [14]), -0.403. Further, the viability in test [7] (at 0.000305 µM, OCI-C5x cells, with rucaparib 10 µM, 100% = cells with rucaparib alone) is 117% (inactive); in test [7] (at 0.000305 µM, OCI-C5x cells, without rucaparib), 112% (inactive); in test [7] (at 0.000305 µM, OCI-P5x cells, with rucaparib 20 µM, 100% = cells with rucaparib alone) it was 108% (inactive); in test [7] (at 0.000305 µM, OCI-P5x cells, without rucaparib), 109% (inactive); in test [7] (at 0.00122 µM, OCI-C5x cells, with rucaparib 10 µM, 100% = cells with rucaparib alone), 120% (inactive); in test [7] (at 0.00122 µM, OCI-C5x cells, without rucaparib), 120% (inactive). Also, the viability in test [7] (at 0.00122 µM, OCI-P5x cells, with rucaparib 20 µM, 100% = cells with rucaparib alone) is 95.6% (active); in test [7] (at 0.00122 µM, OCI-P5x cells, without rucaparib), 109% (inactive); in test [7] (at 0.00488 µM, OCI-C5x cells, with rucaparib 10 µM, 100% = cells with rucaparib alone), 120% (inactive); in test [7] (at 0.00488 µM, OCI-C5x cells, without rucaparib), 116% (inactive); in test [7] (at 0.00488 µM, OCI-P5x cells, with rucaparib 20 µM, 100% = cells with rucaparib alone), 92.3% (active); in test [7] (at 0.00488 µM, OCI-P5x cells, without rucaparib), 113% (inactive). For the same molecule, the viability was 111% (inactive) in test [7] (at 0.0195 µM, OCI-C5x cells, with rucaparib 10 µM, 100% = cells with rucaparib alone); 114% (inactive) in test [7] (at 0.0195 µM, OCI-C5x cells, without rucaparib); 90.3% (active) in test [7] (at 0.0195 µM, OCI-P5x cells, with rucaparib 20 µM, 100% = cells with rucaparib alone); 108% (inactive) in test [7] (at 0.0195 µM, OCI-P5x cells, without rucaparib); 98.8% (active) in test [7] (at 0.0781 µM, OCI-C5x cells, with rucaparib 10 µM, 100% = cells with rucaparib alone); 116% (inactive) in test [7] (at 0.0781 µM, OCI-C5x cells, without rucaparib). For the same molecule, the viability in test [7] (at 0.0781 µM, OCI-P5x cells, with rucaparib 20 µM, 100% = cells with rucaparib alone) is 77.8% (active); in test [7] (at 0.0781 µM, OCI-P5x cells, without rucaparib), 97.3% (active); in test [7] (at 0.313 µM, OCI-C5x cells, with rucaparib 10 µM, 100% = cells with rucaparib alone), 102% (inactive); in test [7] (at 0.313 µM, OCI-C5x cells, without rucaparib) it was 103% (inactive); in test [7] (at 0.313 µM, OCI-P5x cells, with rucaparib 20 µM, 100% = cells with rucaparib alone) it was 68.3% (active); in test [7] (at 0.313 µM, OCI-P5x cells, without rucaparib), 76.9% (active). For the same molecule, the viability was 69.8% (active) in test [7] (at 1.25 µM, OCI-C5x cells, with rucaparib 10 µM, 100% = cells with rucaparib alone); 54.3% (active) in test [7] (at 1.25 µM, OCI-C5x cells, without rucaparib); 37.6% (active) in test [7] (at 1.25 µM, OCI-P5x cells, with rucaparib 20 µM, 100% = cells with rucaparib alone); 34.8% (active) in test [7] (at 1.25 µM, OCI-P5x cells, without rucaparib); 34.3% (active) in test [7] (at 5 µM, OCI-C5x cells, with rucaparib 10 µM, 100% = cells with rucaparib alone); 32.9% (active) in test [7] (at 5 µM, OCI-C5x cells, without rucaparib). Further, the viability was 13.7% (active) in test [7] (at 5 µM, OCI-P5x cells, with rucaparib 20 µM, 100% = cells with rucaparib alone) and 14.6% (active) in test [7] (at 5 µM, OCI-P5x cells, without rucaparib).

For the molecule `Cn1ncc(Cl)c1-c1cc(C(=O)N[C@H](CN)Cc2cccc(F)c2)sc1Cl`, the results for the AC50 in test [1], in test [2] and in test [3] were 5.9 µM (active), 2.95 µM (active) and 3.72 µM (active), respectively. For the same molecule, in test [8], the call was inactive.

Turning to `N#Cc1ccnc(N2C(=O)CC[C@H]2C(=O)N(c2cncc(F)c2)[C@H](C(=O)NC2CC(F)(F)C2)c2ccccc2Cl)c1`, the call in test [1], in test [2], in test [3] and in test [8] was inactive.

In the case of `Cc1c(NC(=O)OCC2COCCN2)cn2ncnc(Nc3ccc4c(cnn4Cc4cccc(F)c4)c3)c12` (centres undefined), the AC50 is 18.6 µM (active) in test [1], 23.5 µM (active) in test [2], 23.5 µM (active) in test [3] and 20.9 µM (active) in test [4]. For the same molecule, the fold change is 1.04 (inactive) in test [5] (setting [9]) and 0.875 in test [5] (setting [10]). The cell count was 4510 in test [5] (setting [11]) and 4340 in test [5] (setting [12]). Further, the z-score in test [6] (setting [13]) was -0.264 (inactive); in test [6] (setting [14]), 0.355.

Turning to `CC(C)Oc1ccc(-c2nn([C@@H](C)c3oc4ccc(F)cc4c(=O)c3-c3cccc(F)c3)c3ncnc(N)c23)cc1F`, the molecule was classed as inactive in test [1], in test [2], in test [3] and in test [8].

Take `C[C@@H](O)[C@@H]1NC(=O)[C@H](CCCCN)NC(=O)[C@@H](Cc2c[nH]c3ccccc23)NC(=O)[C@H](Cc2ccccc2)NC(=O)[C@@H](NC(=O)[C@H](N)Cc2ccccc2)CSSC[C@@H](C(=O)N[C@H](CO)[C@@H](C)O)NC1=O`: the outcome in test [1], in test [2], in test [3] and in test [4] was inactive. The fold change in test [5] (setting [9]) is 0.862 (inactive); in test [5] (setting [10]), 0.995. Moreover, the results for the cell count in test [5] (setting [11]) and in test [5] (setting [12]) were 9290 and 10800, respectively. The z-score was 0.396 (inactive) in test [6] (setting [13]) and -0.498 in test [6] (setting [14]).
